The text below walks through data of PubChem BioAssay (NCI).

The structures appear in SMILES notation. This is part of a sample that, as a whole, favours compounds with a hit. Of some 83,000 tested, about 20% had one in any assay.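 96-well plates, one dose, 48 hours. Percent growth reported; active if below 10.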 Values without a mark were called inactive. Activity calls are given as the source filed them.

Holding throughout (experiment): NCI-60 one-dose screen, 48 h (100 = growth as untreated, 0 = no growth, -100 = all killed)
What all share (details): 10 µM unless noted

The test system of assay [1] is SR leukemia.
Assay [2] relates to RPMI-8226 leukemia.
Assay [3] has as its system OVCAR-8 ovarian.
The subject of assay [4] is OVCAR-5 ovarian.
Assay [5] has as its system OVCAR-4 ovarian.
In assay [6] the test system is SK-OV-3 ovarian.
The test system of assay [7] is OVCAR-3 ovarian.
Assay [8] has as its system HS 578T breast.
The test system of assay [9] is NCI/ADR-RES ovarian.
For assay [10], the system named is IGROV1 ovarian.

Turning to `O=C(COc1ccc(/C=C2\Oc3ccc4ccccc4c3C2=O)cc1)c1ccc(Cl)cc1`, the growth in assay [1] is 26.8%; in [2], 62.1%; in assay [3], 100%; in [4], 113%; in assay [5], 94.6%; in assay [6] it was 104%. Further, the growth was 127% in assay [7], 91.7% in [8] and 107% in assay [9].

On to `CC(=O)Nc1cc(C(c2ccccc2)c2ccccc2)cc(C(c2ccccc2)c2ccccc2)c1C`, for which the growth was 14.3% in assay [1]; 11.2% in [2]; 73.8% in assay [3]; 75.4% in assay [4]; 43.8% in assay [5]; 77% in assay [6]. Moreover, the growth is 58% in [10] and 51.8% in assay [9].

`O=c1[nH]c(SCc2ccccc2)nc2nc(Nc3ccc(NC(=S)Nc4ccccc4)cc3)nc(-c3ccc(O)cc3O)c12`: the growth in assay [1] was 54.8%; in [2], 96.5%; in [3], 108%; in [4], 87.5%; in assay [5], 100%; in [6] it was 91.4%. In addition, the growth in [7] was 81.1%; in [8], 107%; in [9], 99.3%.

For `O=C(COc1cccc(/C=C2\Oc3ccc4ccccc4c3C2=O)c1)c1ccc([N+](=O)[O-])cc1`, the growth in [1] is 3.73% (active); in assay [2], 79.9%; in assay [3], 97.6%; in [4], 100%; in assay [5], 81.8%; in [6], 88.9%. Also, the growth in assay [7] was 103%; in assay [8] it was 93.1%; in assay [9] it was 102%.

With `CC[n+]1c(/C=C/c2ccc(N3CCCC3)cc2)cccc1/C=C/c1ccc(N2CCCC2)cc1`, the growth in [1] is 57.2%; in [2] it was -41.1% (active); in assay [3], -87.3% (active); in assay [4] it was -80.1% (active); in assay [5] it was -73.8% (active); in assay [6] it was -95.6% (active). Further, the values for the growth in assay [7], in assay [8] and in [9] were -90.1% (active), -70.2% (active) and -68.6% (active), respectively.

In the case of `CSc1nc(-c2ccc(O)cc2O)c2c(=O)[nH]c(Nc3ccc(S(=O)(=O)Nc4nc(C)cc(C)n4)cc3)nc2n1`, the growth in assay [1] is 63.3%; in assay [2], 99.2%; in assay [3], 107%; in assay [4], 90%; in assay [5] it was 108%; in assay [6], 105%. Also, the growth in assay [7] is 98.1%; in assay [8] it was 119%; in assay [9], 97.5%.

For `Cc1cc2ccccn2c1C(=O)c1ccc(C(=O)c2ccccc2)cc1`, the growth in [1] is -3.06% (active); in [2] it was 82.1%; in assay [3], 87.9%; in assay [4], 87.8%; in assay [5], 81.4%; in assay [6] it was 111%. The growth was 96% in assay [7], 86% in [8] and 72% in assay [9].

Regarding `O=C(NN1C(=O)c2cc(C(=O)O)c(C(=O)O)cc2C1=O)c1ccncc1`, the growth is 119% in assay [1]; 103% in assay [2]; 112% in assay [3]; 107% in assay [4]; 116% in assay [5]; 110% in [6]. The growth in assay [7] was 131%; in assay [8], 104%; in assay [9], 116%.

Take `COc1cc2c(cc1OC)C(=O)/C(=C/c1cccc(OCC(=O)c3ccccc3)c1)C2`: the growth in assay [1] is 42.2%; in assay [2], 43.3%; in [3], 76.8%; in [4], 105%; in [5], 86%; in assay [6] it was 117%. Further, the growth was 118% in assay [7], 77.2% in [8] and 50.2% in assay [9].

With `CCOC(=O)c1cc2oc(/C=C/c3cc(=O)c4cc(Cl)ccc4o3)cc2[nH]1`, the growth in assay [1] is 87.9%; in assay [2], 94.3%; in assay [3] it was 105%; in assay [4], 89.3%; in assay [5] it was 89.6%; in [6], 98.5%. In addition, the values for the growth in assay [7], in assay [8] and in assay [9] were 72.3%, 71.2% and 93.6%, respectively.

As to `O=[N+]([O-])c1cc([N+](=O)[O-])c(N2CCCC2)cc1NN=C(c1ccc(O)cc1)c1ccc(O)cc1`, the growth in assay [1] was 77.1%; in [2], 82.2%; in assay [3] it was -45.4% (active); in [4] it was 38.2%; in assay [5], 81.6%; in assay [6] it was 39.9%. The growth in assay [7] is 89.8%; in assay [8], 137%; in assay [9], 33.6%.

Consider `COc1cc(/C=N/NC(=O)c2ccc(C(F)(F)F)nc2Nc2cc(Cl)ccc2C)cc(OC)c1OC`, for which the growth was 91.8% in assay [1]; 64.7% in assay [2]; 99.8% in assay [3]; 103% in assay [4]; 104% in [5]; 106% in [6]. Also, the results for the growth in [7], in [8] and in assay [9] were 123%, 104% and 98.3%, respectively.

As for `COc1ccc2cc(-c3nc4ccccc4[nH]3)c(=O)oc2c1`, the growth in assay [1] was 36.5%; in assay [2], 115%; in [3], 101%; in assay [4] it was 101%; in assay [5] it was 99.3%; in assay [6], 104%. In addition, the growth is 106% in assay [7], 125% in [8] and 93% in assay [9].

With `COc1ccc(C(=O)COc2cccc(/C=C3\CSc4ccc(Cl)cc4C3=O)c2)cc1`, the growth was 20% in assay [1]; -13.7% (active) in assay [2]; 78.4% in assay [3]; 93.5% in assay [4]; 64.6% in [5]; 94.6% in assay [6]. Moreover, the growth was 88% in assay [7], 91% in [8] and 84.3% in assay [9].

`Cc1ccc(OCC(=O)Nc2ccc(Oc3ccccc3)cc2)c([N+](=O)[O-])n1`: the growth in assay [1] was 82.6%; in assay [2], 50.7%; in [3] it was 79%; in [4] it was 84.4%; in assay [5] it was 77.4%; in assay [6], 71.9%. Besides, the growth is 88.7% in [7], 113% in assay [8] and 43.7% in assay [9].
